Source: PubChem BioAssay (NCATS)
Records with an inconclusive call do not appear. Calls of active or inactive are those of the source. Unless noted, calls come from the whole dose curve; as a rule, active = well fitted curve in the direction sought with a large enough effect; inconclusive = small, poorly fitted or top-dose-only effect, or another doubt; inactive = no such curve, though single readings can be large; an effect the other way counts as inactive or inconclusive.

Assays:
[1] = Primary qHTS for inhibitors of La Crosse Virus (LACV) - induced cell death in SH-SY5Y cells (AID 1508616);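 note: top concentration of the series differs between compounds; 0% = infected DMSO wells and 100% = uninfected DMSO wells; higher means more rescue of cells from virus-induced death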
In short: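 Protection against LACV-induced cell death is scored in SH-SY5Y cells exposed to compounds and virus (0.01 MOI) for 6 days. Data normalized to virus-infected DMSO wells and virus-free DMSO wells.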

[2] = target: Calcium and integrin-binding protein 1 (Homo sapiens) (UniProt Q99828); assay: Primary qHTS for Identification of Calcium Integrin Binding Protein 1 (CIB1) Competitor (AID 1508620);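 note: GST tagged CIB1 binding a fluorescein labelled alphaIIb integrin peptide tracer; top concentration of the series differs between compounds; % is set by controls: 0 for no effect and ±100 for the full control effect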
In short: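 Fluorescence polarization competition: CIB1-GST (1 uM final) preincubated with compound 15 min at room temperature, then FITC-labeled alphaIIb peptide (100 nM final) added for another 15 min. Polarization read at Ex 480/Em 540.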

[3] = Primary qHTS for small molecule stabilizers of the endoplasmic reticulum resident proteome: Secreted ER Calcium Modulated Protein (SERCaMP) assay (AID 1508630); note: % is set by controls: 0 for no effect and ±100 for the full control effect
In short: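 GLuc-SERCaMP-expressing SH-SY5Y cells, pretreated 16 h with compound, are challenged with thapsigargin to empty ER calcium stores; after 4 h, coelenterazine is added directly to the medium and luminescence is imaged.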

[4] = target: Cytochrome P450 2C9 (Homo sapiens) (UniProt P11712); assay: Cytochrome P450 family 2 subfamily C member 9 (CYP2C9) small molecule antagonists: luciferase biochemical (cell-free) qHTS assay (AID 1645842; active = well fitted curve in the direction sought with a large enough effect in the repeat runs; an effect the other way counts as inactive or inconclusive; note: nearly all actives have a fitted effect of over 55% in size; note: potency is the fitted concentration of half-maximal effect)
In short: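 Luminescence, after 20 min with luciferin detection reagent, reflected CYP2C9 turnover during a 1 h NADPH-driven reaction at 37C. Enzyme-substrate mix contained 0.4% bovine serum albumin and was preincubated with compound 10 min at room temperature.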

[5] = target: Protein phosphatase 1D (Homo sapiens) (UniProt O15297); assay: Rhodamine-PBP qHTS Assay for Modulators of WT P53-Induced Phosphatase 1 (WIP1) (AID 1347425); note: % of control where 0% means no effect
In short: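 Read-out: Rhodamine-PBP fluorescence (ex 525/em 598 nm) for released Pi, read each minute for 11 min after adding 10 uM VEPPL-pS-QETFS; signal taken as f1 minus pre-substrate f0. Enzyme 5 nM WIP1 with 1 hr room-temperature compound preincubation.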

[6] = target: Protein phosphatase 1D (Homo sapiens) (UniProt O15297); assay: RapidFire Mass Spectrometry qHTS Assay for Modulators of WT P53-Induced Phosphatase 1 (WIP1) (AID 1347424);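 note: amount of dephosphorylated VEPPL-S-QETFS peptide product formed by WIP1; series mostly up to about 63 µM; plate controls were DMSO wells for no effect and GSK830371 inhibitor control at 10 µM for full effect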
In short: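 WIP1 (10 nM final) was preincubated 1 h at room temperature with compounds in Tris-HCl pH 7.5, 30 mM MgCl2, TCEP, EGTA, BSA; 2 uM VEPPL-pS-QETFS phosphopeptide was added for 5 min, quenched with formic acid, and dephosphorylated product quantified by RapidFire MS.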

[7] = A High-Content qHTS Against Drug Library for the Identification of Small Molecules that Inhibit DYT1 Early Onset Primary Dystonia-Associated Cell Pathology (AID 1645839; calls by dose curve; note: potency is the fitted concentration of half-maximal effect; for % pathology change, negative = correction: series mostly up to about 46 µM)
In short: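 Readout: %pathology, the punctate EGFP-TorsinA distribution from imaging, as the primary channel and cell count as the toxicity counterscreen. HEK293 Flp-In cells expressing delE TorsinA were induced with tetracycline and treated with compound for 48 h.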

[8] = target: Cytochrome P450 2D6 (Homo sapiens) (UniProt P10635); assay: Cytochrome P450 family 2 subfamily D member 6 (CYP2D6) small molecule antagonists: luciferase biochemical (cell-free) qHTS assay (AID 1645840; active = well fitted curve in the direction sought with a large enough effect in the repeat runs; an effect the other way counts as inactive or inconclusive; note: nearly all actives have a fitted effect of over 55% in size; note: potency is the fitted concentration of half-maximal effect; for activity change, negative = inhibition: series mostly up to about 57 µM; % is set by controls: 0 for no effect and ±100 for the full control effect)
In short: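 P450-Glo luminescent screen: recombinant CYP2D6 enzyme–proluciferin substrate mix preincubated with compound 10 min at room temperature, then NADPH regeneration added for 1 h at room temperature. Detection reagent added for 20 min; luciferin light read as relative luminescence units.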

[9] = Primary qHTS for inhibitors of nuclear receptor binding SET domain protein 2 (NSD2) in an isogenic RCH-ACV NSD2 p.E1099K mutant (9B) (AID 1645876); note: % is set by controls: 0 for no effect and ±100 for the full control effect; nearly all actives have a fitted effect of over 70% in size
[10] = Primary qHTS for inhibitors of nuclear receptor binding SET domain protein 2 (NSD2) in an RCH-ACV wild type WT cells (2C) (AID 1645877); note: nearly all actives have a fitted effect of over 70% in size; note: potency is the fitted concentration of half-maximal effect
[11] = target: Cytochrome P450 3A4 (Homo sapiens) (UniProt P08684); assay: Cytochrome P450 family 3 subfamily A member 4 (CYP3A4) small molecule antagonists: luciferase qHTS assay (AID 1645841; active = well fitted curve in the direction sought with a large enough effect in the repeat runs; an effect the other way counts as inactive or inconclusive; note: nearly all actives have a fitted effect of over 45% in size)
In short: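 P450-Glo CYP3A4 enzyme with proluciferin substrate was preincubated with DMSO-dissolved compounds for 10 min at room temperature. NADPH regeneration solution started a 1 h reaction. Detection reagent stopped it, and luminescence was read after 20 min.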

[12] = Counterscreen qHTS for small molecule stabilizers of the endoplasmic reticulum resident proteome: GLuc-NoTag assay (AID 1508627); note: potency is the fitted concentration of half-maximal effect
In short: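 SH-SY5Y cells stably expressing constitutively secreted GLuc (no SERCaMP tag) were pre-incubated 5 h, treated with compound for 19 h, then 100 nM thapsigargin for 4 h at 37C; medium GLuc read by coelenterazine luminescence.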

[13] = Confirmatory qHTS for small molecule stabilizers of the endoplasmic reticulum resident proteome: Secreted ER Calcium Modulated Protein (SERCaMP) assay (AID 1508628); note: series mostly up to about 76 µM; % is set by controls: 0 for no effect and ±100 for the full control effect; nearly all actives have a fitted effect of over 40% in size
In short: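 SH-SY5Y cells stably expressing GLuc-SERCaMP, treated 16 h with compound (primary 1.53, 7.67, 38.3 uM; confirmation 11 concentrations, up to 76.6 uM), then 100 nM thapsigargin for 4 h. Secreted Gaussia luciferase in medium read by coelenterazine luminescence.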

[14] = target: Papain (Carica papaya) (UniProt P00784); assay: Primary qHTS assay for inhibitors of the protease papain (AID 1645873);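 note: papain turnover of Z-FR-AMC read as the AMC fluorescence gain over 10 min; series mostly up to about 50 µM; % is set by controls: 0 for no effect and ±100 for the full control effect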
Papain (Carica papaya), sequence (P00784 whole entry, looked up): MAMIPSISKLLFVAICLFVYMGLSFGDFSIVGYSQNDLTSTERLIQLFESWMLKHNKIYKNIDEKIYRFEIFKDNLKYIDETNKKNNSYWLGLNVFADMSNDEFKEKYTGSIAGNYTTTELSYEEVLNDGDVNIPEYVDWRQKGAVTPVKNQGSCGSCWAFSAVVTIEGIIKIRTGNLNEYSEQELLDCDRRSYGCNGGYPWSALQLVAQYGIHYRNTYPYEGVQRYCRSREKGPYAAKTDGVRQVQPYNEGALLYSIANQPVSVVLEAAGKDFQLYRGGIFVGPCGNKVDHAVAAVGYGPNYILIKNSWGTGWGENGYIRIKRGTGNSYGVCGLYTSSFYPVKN

Protein phosphatase 1D (Homo sapiens), sequence (O15297 whole entry, looked up): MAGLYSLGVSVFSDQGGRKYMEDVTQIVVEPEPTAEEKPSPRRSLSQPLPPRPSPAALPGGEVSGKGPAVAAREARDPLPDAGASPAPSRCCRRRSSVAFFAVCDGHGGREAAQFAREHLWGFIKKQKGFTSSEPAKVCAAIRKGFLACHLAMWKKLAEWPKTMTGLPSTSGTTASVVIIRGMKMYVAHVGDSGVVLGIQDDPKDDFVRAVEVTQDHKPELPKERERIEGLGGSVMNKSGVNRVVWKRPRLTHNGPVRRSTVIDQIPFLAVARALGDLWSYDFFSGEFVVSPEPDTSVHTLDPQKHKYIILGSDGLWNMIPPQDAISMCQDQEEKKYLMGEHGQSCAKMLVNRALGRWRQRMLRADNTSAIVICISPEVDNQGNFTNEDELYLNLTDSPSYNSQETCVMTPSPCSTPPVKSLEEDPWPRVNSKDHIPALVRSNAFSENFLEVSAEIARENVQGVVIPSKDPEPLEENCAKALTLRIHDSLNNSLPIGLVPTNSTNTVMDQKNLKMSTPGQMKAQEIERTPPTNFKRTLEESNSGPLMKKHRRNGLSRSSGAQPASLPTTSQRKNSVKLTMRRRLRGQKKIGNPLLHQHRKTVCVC
Cytochrome P450 2D6 (Homo sapiens), sequence (P10635 whole entry, looked up): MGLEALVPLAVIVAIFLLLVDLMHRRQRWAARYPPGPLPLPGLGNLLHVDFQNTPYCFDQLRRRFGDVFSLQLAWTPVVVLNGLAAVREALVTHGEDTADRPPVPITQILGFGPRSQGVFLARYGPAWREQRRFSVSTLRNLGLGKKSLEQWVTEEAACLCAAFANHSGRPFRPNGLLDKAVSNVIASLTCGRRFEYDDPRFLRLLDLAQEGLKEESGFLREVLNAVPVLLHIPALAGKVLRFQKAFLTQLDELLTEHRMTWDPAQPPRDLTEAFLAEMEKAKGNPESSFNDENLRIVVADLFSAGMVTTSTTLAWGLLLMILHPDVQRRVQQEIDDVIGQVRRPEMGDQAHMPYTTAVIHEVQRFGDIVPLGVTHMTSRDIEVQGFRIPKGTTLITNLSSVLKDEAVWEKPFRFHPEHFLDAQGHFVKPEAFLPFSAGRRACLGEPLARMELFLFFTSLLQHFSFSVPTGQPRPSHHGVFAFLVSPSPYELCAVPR
Calcium and integrin-binding protein 1 (Homo sapiens), sequence (Q99828 whole entry, looked up): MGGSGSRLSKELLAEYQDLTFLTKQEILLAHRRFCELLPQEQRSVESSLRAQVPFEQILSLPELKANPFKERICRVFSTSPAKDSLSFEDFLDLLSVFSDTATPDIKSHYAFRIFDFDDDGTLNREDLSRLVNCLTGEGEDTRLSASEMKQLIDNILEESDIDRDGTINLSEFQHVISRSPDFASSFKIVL
Cytochrome P450 2C9 (Homo sapiens), sequence (P11712 whole entry, looked up): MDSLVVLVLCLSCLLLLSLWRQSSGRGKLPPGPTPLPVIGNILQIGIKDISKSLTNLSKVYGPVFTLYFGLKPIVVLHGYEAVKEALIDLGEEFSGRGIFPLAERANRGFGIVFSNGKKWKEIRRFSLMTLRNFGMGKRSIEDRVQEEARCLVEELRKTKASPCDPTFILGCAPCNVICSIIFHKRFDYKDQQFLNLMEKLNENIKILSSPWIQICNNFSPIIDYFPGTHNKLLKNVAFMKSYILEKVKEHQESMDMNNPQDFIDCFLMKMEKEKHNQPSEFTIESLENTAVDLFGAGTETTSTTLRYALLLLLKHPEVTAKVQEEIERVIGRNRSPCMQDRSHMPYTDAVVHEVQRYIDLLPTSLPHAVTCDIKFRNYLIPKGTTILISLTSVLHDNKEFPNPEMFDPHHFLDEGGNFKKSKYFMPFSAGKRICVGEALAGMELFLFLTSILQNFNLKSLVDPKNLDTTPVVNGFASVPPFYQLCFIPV
Cytochrome P450 3A4 (Homo sapiens), sequence (P08684 whole entry, looked up): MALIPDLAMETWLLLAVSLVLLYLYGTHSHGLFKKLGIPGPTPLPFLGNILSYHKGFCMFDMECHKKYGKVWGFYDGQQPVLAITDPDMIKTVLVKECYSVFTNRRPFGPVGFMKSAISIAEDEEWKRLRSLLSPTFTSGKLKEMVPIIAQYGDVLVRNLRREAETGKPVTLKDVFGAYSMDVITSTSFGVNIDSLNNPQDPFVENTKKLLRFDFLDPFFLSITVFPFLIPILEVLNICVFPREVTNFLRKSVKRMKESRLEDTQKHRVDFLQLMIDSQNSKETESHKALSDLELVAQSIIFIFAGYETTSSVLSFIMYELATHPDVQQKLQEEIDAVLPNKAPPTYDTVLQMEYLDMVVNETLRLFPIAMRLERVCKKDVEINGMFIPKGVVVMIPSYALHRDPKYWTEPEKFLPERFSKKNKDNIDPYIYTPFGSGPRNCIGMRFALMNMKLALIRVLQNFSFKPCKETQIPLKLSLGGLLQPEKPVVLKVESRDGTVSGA

COc1ccc2c(c1)C(=O)N(CCc1ccc(S(=O)(=O)NC(=O)NC3CCCCC3)cc1)C(=O)C2(C)C
active: Potency [4] 13.8 µM
inactive: outcome [1] | outcome [2] | Potency [3]

CCCc1c(OCCCCc2nn[nH]n2)ccc(C(C)=O)c1O
inactive: outcome [5] | outcome [1] | outcome [2] | Potency [3]
active: Potency [4] 0.138 µM

O=C1O[C@H](CO)[C@@H](O)[C@H](O)[C@H]1O
inactive: outcome [6] | outcome [5] | outcome [1] | Potency [3] | Potency [7] | Potency [8] | Potency [4] | Potency [9] | Potency [10]

c1ccc(CN(CC2=NCCN2)c2ccccc2)cc1
inactive: outcome [6] | outcome [1] | Potency [3] | Potency [7] | Potency [9] | Potency [10]
active: Potency [8] 1.74 µM

C[C@@H]1CC[C@@]2(OC1)O[C@H]1C[C@H]3[C@@H]4CC[C@H]5C[C@@H](O)CC[C@]5(C)[C@H]4CC(=O)[C@]3(C)[C@H]1[C@@H]2C
inactive: activity change, negative = inhibition [6] 12.5% [at 6.17 µM] | activity change, negative = inhibition [5] 1.62% [at 4.81 µM] | activity change, negative = inhibition [2] -1.41% [at 12.4 µM] | activity change, negative = inhibition [3] -13.5% [at 3.88 µM] | % pathology change, negative = correction [7] -10% [at 4.63 µM] | activity change, negative = inhibition [8] 8.49% [at 4.83 µM] | activity change, negative = inhibition [11] 37% [at 4.83 µM] | activity change, negative = inhibition [4] 5.2% [at 4.83 µM] | activity change, negative = viability loss [9] -10.8% [at 4.96 µM] | outcome [10] inactive [at 4.96 µM]

CNCCC(Oc1ccc(C(F)(F)F)cc1)c1ccccc1 (stereo not drawn)
inactive: outcome [6] | outcome [5] | Potency [13] | Potency [3] | Potency [14]
active: Potency [12] 44.7 µM | Potency [7] 12.6 µM | Potency [10] 23.7 µM
